# Measured values published in PubChem BioAssay.
# A number with no mark means an inactive call. No rule for the calls is given here.
# Molecular target: Pantothenate synthetase (Mycobacterium tuberculosis (strain ATCC 25618 / H37Rv)) (UniProt P9WIL5)
# Assay: Coupled enzyme confirmation of inhibitors against recombinant Mtb PanC (AID 375);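 also: 0% = full reaction with vehicle and 100% = no enzyme background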
# Conditions: coupled enzyme assay; at 10 µM, stronger effect = higher value
# Chain of Pantothenate synthetase (Mycobacterium tuberculosis (strain ATCC 25618 / H37Rv)) (P9WIL5 whole entry, looked up): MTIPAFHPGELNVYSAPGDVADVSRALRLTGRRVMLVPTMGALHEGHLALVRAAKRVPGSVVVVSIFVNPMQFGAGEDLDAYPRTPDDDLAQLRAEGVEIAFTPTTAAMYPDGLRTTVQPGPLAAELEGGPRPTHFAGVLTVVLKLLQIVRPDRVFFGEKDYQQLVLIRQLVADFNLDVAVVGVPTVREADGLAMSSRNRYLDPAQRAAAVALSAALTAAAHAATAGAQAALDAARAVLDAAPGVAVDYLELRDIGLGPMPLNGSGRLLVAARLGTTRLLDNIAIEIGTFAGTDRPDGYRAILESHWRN
row,SMILES,inhibition
1,O=C(CCn1c(=O)oc2ccccc21)N1CCN(c2ccccc2Cl)CC1,0%
2,Cc1cc2ncn(N)c2cc1C,9%
3,CC(=O)NCCc1nc2ccccc2[nH]1,0%
4,CCC(C)NC(=O)c1cc(-c2ccc(OC)cc2)on1 (centres undefined),0%
5,Cc1cc(NC(=O)C(C)(C)C)no1,0%
6,O=C(C1CCC(CNS(=O)(=O)c2cccc3cccnc23)CC1)N1CCCC1 (centres undefined),0%
7,O=C(O)c1ccccc1C(=O)Nc1ccccc1,0%
8,O=C(Cn1c(=O)oc2ccccc21)N1CCN(c2ccccc2)CC1,0%
9,Cc1ccc2c(C)nc(Nc3nc(CSc4nnnn4-c4ccccc4)cc(=O)[nH]3)nc2c1,11%
10,CCOc1ccccc1N(C(=O)c1ccco1)C(C(=O)NC1CCCC1)c1cccnc1 (centres undefined),0%
11,Cc1cccc(OCC(=O)N2CCC(c3ccccc3)C2)c1 (centres undefined),3%
12,CC1/C(=N/O)C(CN(C)C)C2CC1C2(C)C (centres undefined),0%
13,CCn1c(C(=O)N2CCCC(C(=O)O)C2)cc2sccc21 (centres undefined),11%
14,CCCN(CCC)c1nc2ccccc2n2c(C)nnc12,4%
15,O=C1CSC(c2cn(-c3ccccc3)nc2-c2ccccc2)N1Cc1ccco1 (centres undefined),4%
16,COc1ccc(C2C(C(C)=O)=C(O)C(=O)N2C)c(OC)c1 (centres undefined),0%
17,COc1ccc(C(C)N2CC34C=CC(O3)C(C(=O)OCC(C)C)C4C2=O)cc1 (centres undefined),9%
18,CCC1(C)Cc2c(sc3nc(SCC(=O)O)[nH]c(=O)c23)CO1 (centres undefined),0%
19,COc1ccccc1CNC(=O)CCNC(=O)Cn1ccc2ccccc2c1=O,6%
20,CCCCc1c(O)nc(SCC(=O)Nc2ccc3c(c2)CCC3)[nH]c1=O,2%

row,SMILES,inhibition
1,Cc1cc(-n2c(C)cc(C(=O)CSc3nnnn3-c3ccc(Cl)cc3)c2C)no1,7%
2,COc1ccccc1CC(=O)Nc1ccc(OC)c(OC)c1,3%
3,CCCN1C2CCCC1CC(NC(=O)c1ccccc1F)C2 (centres undefined),2%
4,CN(C)C(=O)CSc1nnc2sc3ccccc3n12,0%
5,CCCC(=O)NCCc1cc2c(C)ccc(C)c2[nH]c1=O,0%
6,CCCCOC(=O)CN1C(=O)c2ccc(C(=O)OCCCC)cc2C1=O,0%
7,COc1ccccc1NC(=O)CSc1nnc(Cc2cccn2C)n1-c1ccc(F)cc1,0%
8,CC1CCc2c(sc(N)c2C(N)=O)C1 (centres undefined),0%
9,CC(NC(=O)c1ccccc1NC(=O)c1ccco1)C(=O)O (centres undefined),0%
10,CNC(=O)NCCN1CCCC1=O,6%
11,Cc1cc(N)n2nc(-c3ccccc3)cc2n1,0%
12,CC(=O)NC(Cc1ccccc1)C(=O)NC1CCN(C(=O)c2cnccn2)CC1 (centres undefined),0%
13,CCOC(=O)CNC(=O)CSc1ncnc2c1cnn2Cc1ccccc1,0%
14,Cc1ccc(-c2csc3ncn(-n4c(C)ccc4C)c(=O)c23)o1,0%
15,Cc1cccc(NC(=O)CC2CCC2)c1,0%
16,CCOC(=O)Nc1c(C(=O)OC)[nH]c2cccc(OC)c12,0%
17,COC(=O)c1ccccc1S(=O)(=O)N(CCCN1CCOCC1)Cc1cccs1,0%
18,COC1=CC(=O)CC(C)C12Oc1c(Cl)c(OC)cc(OC)c1C2=O (centres undefined),0%
19,CCOC(=O)Nc1cc(OC)c(OC)cc1Cc1nccc2cc(OC)c(OC)cc12,0%
